According to PubChem BioAssay (NCATS):
For part of these data: Entries with a potency or affinity are not part of this list. The source made the active and inactive calls. The rule behind the calls is not given here.

Experiments:
[1] = Ebola virus entry assay, green fluorescence channel
[2] = Ebola virus entry assay, green channel fluorescence
[3] = Ebola virus entry assay, reporter ratio channel; AC50: Channel type: primary unless noted; outcome: Channel type: primary unless noted
[4] = Ebola virus entry assay, blue channel (ratio component)

Measured: efficacy
Throughout, for efficacy: 0% is about no effect.

CC(C)(Oc1ccc(Cl)cc1)C(=O)O
inactive: [1] -14.9% | [2] | [3] | [4]

CCOC(=O)c1ccc(OCCN2C[C@H](O)[C@@H](O)[C@H](O)[C@H]2CO)cc1
inactive: [1] -12.9% | [2] | [3] | [4]

CC(=O)[C@@]1(O)CC[C@H]2[C@@H]3C[C@H](C)C4=CC(=O)C=C[C@]4(C)[C@@]3(F)[C@@H](O)C[C@@]21C
inactive: [1] -18.9% | [2] | [3] | [4]

CN(C)C(=O)Oc1ccc[n+](C)c1
inactive: [1] 18% | [2] | [3] | [4]

CC(=O)OCC(=O)[C@H]1CC[C@H]2[C@@H]3CCC4=CC(=O)CC[C@]4(C)[C@H]3CC[C@]12C
inactive: [1] -27% | [2] | [3] | [4]

CCCCCCCCCCCCCCCCN
inactive: [1] -37.3% | [2] | [3] | [4]

CCOc1ccc2nc3cc(N)ccc3c(N)c2c1
inactive: [1] 18.4% | [2] | [3] | [4]

Cc1ccccc1N1CCN(CCc2nnc3n2CCCC3)CC1
inactive: [1] -13.1% | [2] | [3] | [4]

O=C(N/N=C/c1ccc([N+](=O)[O-])o1)c1cc([N+](=O)[O-])cc([N+](=O)[O-])c1O
inactive: [1] -16.9% | [2] | [3] | [4]

CC(C(=O)O)c1cccc(Oc2ccccc2)c1 (stereo not given)
inactive: [1] 18.1% | [2] | [3] | [4]

CC(C)(Sc1cc(C(C)(C)C)c(O)c(C(C)(C)C)c1)Sc1cc(C(C)(C)C)c(O)c(C(C)(C)C)c1
inactive: [1] -17.7% | [2] | [3] | [4]

c1ccc2c(c1)CCCC2C1=NCCN1 (stereo not given)
inactive: [1] -12.9% | [2] | [3] | [4]

CC(C)(N)Cc1ccccc1Cl
inactive: [1] 18% | [2] | [3] | [4]

CCCCOC(=O)c1ccc(N)cc1
inactive: [1] 12.8% | [2] | [3] | [4]

O=C(O)c1ccc(=O)[nH]c1
inactive: [1] -14.8% | [2] | [3] | [4]

O=C(O)CSCC(=O)NC1CCSC1=O (stereo not given)
inactive: [1] -14.4% | [2] | [3] | [4]

C=CCc1ccc(O)c(OC)c1
inactive: [1] 23.7% | [2] | [3] | [4]

COc1cc(OC)c(C(=O)CCCN2CCCC2)c(OC)c1
inactive: [1] -22.4% | [2] | [3] | [4]

Oc1ccccc1C=NCc1ccccc1
inactive: [1] -16.4% | [2] | [3] | [4]

CCOC(=O)Oc1ccc(CCNC(=O)[C@H](CCSC)NC(C)=O)cc1OC(=O)OCC
inactive: [1] -12.4% | [2] | [3] | [4]

CCC(C)(CN(C)C)OC(=O)c1ccccc1 (stereo not given)
inactive: [1] 37.4% | [2] | [3] | [4]

CCS(=O)(=O)c1ccc(OC)c(C(=O)OC)c1
inactive: [1] 18.9% | [2] | [3] | [4]

Cc1c(C(=O)NCCO)[n+](=O)c2ccccc2n1[O-]
inactive: [1] -17% | [2] | [3] | [4]

CC(=O)OCC(COC(C)=O)OC(C)=O
inactive: [1] 12.7% | [2] | [3] | [4]

CC1(COc2ccc(CC3SC(=O)NC3=O)cc2)CCCCC1 (stereo not given)
inactive: [1] -16.4% | [2] | [3] | [4]

Nc1nc(N)nc(-c2cc(Cl)ccc2Cl)n1
inactive: [1] -23.5% | [2] | [3] | [4]

Cc1cc(C)nc(NS(=O)(=O)c2ccc(N)cc2)n1
inactive: [1] -8.79% | [2] | [3] | [4]

Cc1c(Nc2ncccc2C(=O)O)cccc1C(F)(F)F
inactive: [1] -17.3% | [2] | [3] | [4]

CC1c2ccccc2CN1NC(=O)c1ccc(Cl)c(S(N)(=O)=O)c1 (stereo not given)
inactive: [1] 14.8% | [2] | [3] | [4]

COc1cc(/C=C/C(N)=O)cc(OC)c1OC
inactive: [1] -22.5% | [2] | [3] | [4]

CC(C)Cc1ccc(C(C)C(=O)O)cc1 (stereo not given)
inactive: [1] 17.8% | [2] | [3] | [4]

CO[C@@]1(NC(=O)CSCC#N)C(=O)N2C(C(=O)O)=C(CSc3nnnn3C)CS[C@@H]21
inactive: [1] -13.7% | [2] | [3] | [4]

COc1ccc2c(c1)CCCC2=O
inactive: [1] 8.41% | [2] | [3] | [4]

COc1ccc(/C(C)=C/C(=O)O)c(OC)c1
inactive: [1] -13.7% | [2] | [3] | [4]

CCCCCCCCCCCCCCCC(=O)OC(C)C
inactive: [1] 10.3% | [2] | [3] | [4]

Oc1cccc(O)c1
inactive: [1] -18.5% | [2] | [3] | [4]

CC1CCN(CCCC(=O)c2ccc(F)cc2)CC1
inactive: [1] -14.6% | [2] | [3] | [4]

Cc1cc(=O)c2c(O)c3c(O)cc(=O)c4c3c3c(cc(O)c1c23)C(C)(C)C=4O
inactive: [1] -11.2% | [2] | [3] | [4]

CC12CCC(CC1)C(C)(C)O2
inactive: [1] 14.6% | [2] | [3] | [4]

CN1CCC(O)(c2ccc(F)cc2)C(C(=O)c2ccc(F)cc2)C1 (stereo not given)
inactive: [1] 22.6% | [2] | [3] | [4]

CCCCC(CC)CNC(=O)CC(C)OC(=O)CCC(=O)O (stereo not given)
inactive: [1] 12.2% | [2] | [3] | [4]

O=c1[nH]c(=O)n([C@H]2C[C@H](O)[C@@H](CO)O2)cc1I
inactive: [1] -7.83% | [2] | [3] | [4]

CN1C(C)(C)CCCC1(C)C
inactive: [1] 14.2% | [2] | [3] | [4]

COC(=O)CCCCC(CCSS/C(CCO)=C(\C)N(C=O)Cc1cnc(C)nc1N)SC(C)=O (stereo not given)
inactive: [1] -13.6% | [2] | [3] | [4]

C[C@@H](O)[C@H]1C(=O)N2C(C(=O)O)=C(SCCN=CN)C[C@H]12
inactive: [1] 21.9% | [2] | [3] | [4]

Cc1cc2cc3c(C)cc(=O)oc3c(C)c2o1
inactive: [1] -24.3% | [2] | [3] | [4]

Nc1ccc(S(=O)(=O)Nc2ccc(Cl)nn2)cc1
inactive: [1] -19.3% | [2] | [3] | [4]

CCc1oc2ccccc2c1C(=O)c1cc(I)c(O)c(I)c1
inactive: [1] -12% | [2] | [3] | [4]

C[C@]12CCC(=O)C=C1CC[C@@H]1[C@@H]2[C@@H](O)C[C@@]2(C)[C@H]1CC[C@]2(O)C(=O)COC(=O)CCC(=O)O
inactive: [1] -14% | [2] | [3] | [4]

NCC(=O)CCC(=O)O
inactive: [1] -14.6% | [2] | [3] | [4]

C[C@@H]1CN(c2c(F)c(F)c3c(=O)c(C(=O)O)cn(C4CC4)c3c2F)C[C@H](C)N1
inactive: [1] -15.7% | [2] | [3] | [4]

COc1ccccc1OCC(O)CO (stereo not given)
inactive: [1] 12% | [2] | [3] | [4]

CC(=O)Oc1cccc2c1C(=O)c1c(OC(C)=O)cc(C(=O)O)cc1C2=O
inactive: [1] -17.1% | [2] | [3] | [4]

Cc1coc2ccccc2c1=O
inactive: [1] -25.1% | [2] | [3] | [4]

CC(=O)Nc1c(I)c(NC(C)=O)c(I)c(C(=O)O)c1I
inactive: [1] -8.35% | [2] | [3] | [4]

Cc1cc(O)cc(C)c1Cl
inactive: [1] -20.2% | [2] | [3] | [4]

CCCCOC(=O)CC(CC(=O)OCCCC)(OC(C)=O)C(=O)OCCCC
inactive: [1] 21.9% | [2] | [3] | [4]

CSCC[C@H](NC(=O)[C@H](Cc1c[nH]c2ccccc12)NC(=O)CCNC(=O)OC(C)(C)C)C(=O)N[C@@H](CC(=O)O)C(=O)N[C@@H](Cc1ccccc1)C(N)=O
inactive: [1] 9.45% | [2] | [3] | [4]

CCCc1ccc(OCC(=O)N2CCN(C(=O)COc3ccc(CCC)cc3OC)CC2)c(OC)c1
inactive: [1] 12.4% | [2] | [3] | [4]

Cc1ccc(C(=O)C(C)CN2CCCCC2)cc1 (stereo not given)
inactive: [1] -18.5% | [2] | [3] | [4]
